According to PubChem BioAssay (NCI):
The panel holds about 83,000 compounds, 20% with a hit somewhere; the sample as a whole holds those more often.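 Percent growth is the endpoint: 0 to 100 indicates growth inhibition (40 means 60% inhibition), 0 means no net growth, and negative values indicate cell death.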 Values without a mark were called inactive. Activity calls are given as the source filed them. The calls were made as follows: active = growth percent below 10; inactive = the rest.

Key:
Assay in all cases: NCI-60 one-dose screen, 48 h (100 = growth as untreated, 0 = no growth, -100 = all killed)
Settings in all cases: 10 µM unless noted
DU-145 prostate = tested on: DU-145 prostate
K-562 leukemia = tested on: K-562 leukemia
MALME-3M melanoma = tested on: MALME-3M melanoma
MDA-MB-231 breast = tested on: MDA-MB-231 breast
RXF 393 renal = tested on: RXF 393 renal
SF-268 CNS = tested on: SF-268 CNS
SF-295 CNS = tested on: SF-295 CNS
SF-539 CNS = tested on: SF-539 CNS
UACC-257 melanoma = tested on: UACC-257 melanoma
M14 melanoma = tested on: M14 melanoma
HCT-15 colon = tested on: HCT-15 colon
HT29 colon = tested on: HT29 colon
SNB-75 CNS = tested on: SNB-75 CNS
SNB-19 CNS = tested on: SNB-19 CNS
U251 CNS = tested on: U251 CNS
PC-3 prostate = tested on: PC-3 prostate
SK-MEL-5 melanoma = tested on: SK-MEL-5 melanoma
UACC-62 melanoma = tested on: UACC-62 melanoma
LOX IMVI melanoma = tested on: LOX IMVI melanoma
SK-MEL-28 melanoma = tested on: SK-MEL-28 melanoma

| SMILES | growth (DU-145 prostate) | growth (K-562 leukemia) | growth (MALME-3M melanoma) | growth (MDA-MB-231 breast) | growth (RXF 393 renal) | growth (SF-268 CNS) | growth (SF-295 CNS) | growth (SF-539 CNS) | growth (UACC-257 melanoma) | growth (M14 melanoma) | growth (HCT-15 colon) | growth (HT29 colon) | growth (SNB-75 CNS) | growth (SNB-19 CNS) | growth (U251 CNS) | growth (PC-3 prostate) | growth (SK-MEL-5 melanoma) | growth (UACC-62 melanoma) | growth (LOX IMVI melanoma) | growth (SK-MEL-28 melanoma) |
| --- | --- | --- | --- | --- | --- | --- | --- | --- | --- | --- | --- | --- | --- | --- | --- | --- | --- | --- | --- | --- |
| COc1ccc2c(c1)C(c1c[nH]c3ccccc13)(c1c[nH]c3ccccc13)CCO2 | 74.6% | 29.5% | 88.8% | 35.1% | 76.1% | 52.2% | 36.6% | 71.7% | 48.1% | 39.7% | 41.8% | 23.8% | 28% | 66.4% | 42.2% | 31% | 66.2% | 44.9% | 42.6% | 54.2% |
| O=[N+]([O-])c1ccc(N/N=C\c2cc(Cl)ccc2O)nc1 | 39.4% | 17.8% | 25.6% | 48.8% | 50.2% | 33.3% | 29.9% | 29.8% | 30.2% | 17.1% | 26% | 50.9% | 70.1% | 44.8% | 33% | 24.5% | 4.09% (active) | 11.2% | 22.6% | 55.3% |
| CCN1CCN(c2cc(C(=O)Nc3cccc(Nc4ccc5c(OC)cccc5n4)c3)cc(C(F)(F)F)c2)CC1 | 23.3% | -29.8% (active) | -59.6% (active) | 9.58% (active) | 17.3% | 32.8% | 14% | 19.5% | -40.3% (active) | -41.9% (active) | -15.9% (active) | -60% (active) | 35.8% | 36% | 13.9% | 7.66% (active) | -1.86% (active) | 13% | -94.1% (active) | -44.4% (active) |
| CC1=C2[C@@H](CC1)[C@]1(C)O[C@@](C(C)C)(C[C@H]1OC(=O)CO)[C@H]2OC(=O)CCCc1ccccc1 | 75.8% | 53.9% | 57.3% | 88.2% | 86.2% | 73.4% | 78.5% | 96.6% | 85.1% | 77.5% | 65.7% | 72.1% | 90.8% | 92.5% | 74.5% | 26.9% | 66.8% | 40.2% | 52.3% | 90.2% |
| C=C(C)[C@@H]1CC[C@]2(C(=O)NC(C)=O)CC[C@]3(C)[C@H](CC[C@@H]4[C@@]5(C)CCCNC(C)(C)[C@@H]5CC[C@]43C)[C@@H]12 | 24.8% | 3% (active) | -83.3% (active) | 23.7% | 25.2% | 60.5% | 77.6% | -79.6% (active) | -64.5% (active) | -65.3% (active) | -33.2% (active) | -5.24% (active) | 52% | 58.3% | -41.6% (active) | 27.4% | -94.5% (active) | 81.6% | -81.8% (active) | -88.4% (active) |
| COC(=O)c1nc(-c2ccccc2)oc1S(=O)(=O)N1CCN(c2ccc(OC)cc2)CC1 | 86.5% | 20.4% | 77.4% | 75.7% | 84.9% | 93.8% | 103% | 94.1% | 83.4% | 54.2% | 42.8% | 43.8% | 101% | 97.8% | 90.8% | 63.9% | 90.8% | 86.8% | 62.9% | 88.3% |
| C=CCn1c(SCC(=O)Nc2ccc(C(=O)/C=C/c3ccc(Cl)cc3)cc2)nnc1-c1ccc(Cl)c(Cl)c1 | 92.2% | 50.4% | 85.2% | 85.2% | 75.1% | 80.4% | 93.9% | 87% | 93.9% | 80.1% | 78.8% | 71.6% | 73.9% | 85.3% | 81% | 51.8% | 82.3% | 62.4% | 72.2% | 101% |
| O=C1NCCN1/N=C/c1c(Cl)n(Cc2ccc(Cl)cc2)c2ccccc12 | 89.4% | 65.2% | 150% | 73.9% | 69.4% | 104% | 74.2% | 87.2% | 64.6% | 114% | 93.3% | 111% | 94.4% | 107% | 75.5% | 89% | 68% | 53.5% | 72.7% | 112% |
| CNC(=O)c1cc(Oc2ccc3nc(NC(=O)Nc4ccc(F)cc4F)sc3c2)ccn1 | 65.7% | 71.5% | 46.2% | 47.7% | 42.3% | 76.1% | 76.7% | 61.7% | 74.3% | 69.1% | 84% | 58.8% | 19.2% | 71.1% | 37% | 65.9% | 39% | 65.1% | 52.1% | 52.1% |
| CN1C(=O)N(C)C2C1NN=c1s/c(=C\c3ccc(F)cc3)c(=O)n12 (stereo not given) | 58.5% | 11.4% | 31.5% | 29.4% | 38.5% | 58.7% | 28.8% | 29.7% | 1.68% (active) | 23.1% | 27.3% | 2.74% (active) | -7.45% (active) | 34.8% | 26.8% | 34.8% | 31.7% | 26.7% | 36.1% | 59.4% |
| Cc1ccc(-c2nnc(SCc3nc(N)nc(Nc4ccccc4F)n3)n2-c2ccccc2)cc1 | 102% | 89.9% | 117% | 91.9% | 80.7% | 97.3% | 94.3% | 97% | 99.3% | 103% | 91.3% | 98.5% | 102% | 91.8% | 92.8% | 87.7% | 91.5% | 86% | 100% | 97.5% |
| Cn1nc(-c2ccc(Cl)cc2)nc2c(=O)n(C)c(=O)nc1-2 | -97.5% (active) | -52.7% (active) | -90.1% (active) | -24.9% (active) | -30.8% (active) | -19.8% (active) | -29.6% (active) | -99.2% (active) | -83.4% (active) | -91.9% (active) | -67.5% (active) | -77.3% (active) | -100% (active) | -84.5% (active) | -82.6% (active) | 16.6% | -98.5% (active) | -55.2% (active) | -58.6% (active) | -64.4% (active) |
| COc1cccc(-c2cc(-c3ccc(Nc4nc(Nc5ccc(Cl)cc5)nc(Nc5ccc(Cl)cc5)n4)cc3)nc(N)c2C#N)c1 | 56.3% | 41.5% | -52.9% (active) | -14.1% (active) | -48.7% (active) | 71% | 83.2% | 6.72% (active) | 16.3% | 15.6% | 22.8% | 16.8% | 65.9% | 106% | 3.83% (active) | -5.44% (active) | 13% | 76.4% | -33.6% (active) | -59.7% (active) |
| O=C(Nc1ccccc1C(F)(F)F)C1=NCCCCN1 | 106% | 94.4% | 103% | 102% | 97% | 96.8% | 93.6% | 96.1% | 99% | 98.3% | 97.8% | 98.7% | 88% | 97.7% | 103% | 96.5% | 100% | 93.3% | 96.2% | 106% |
| FC(F)(F)c1cc(N2CCCCC2)nc(NCCCNc2ccnc3cc(Cl)ccc23)n1 | 81.8% | 11.2% | 72.7% | 87.9% | 59.7% | 70.3% | 51.1% | 74.8% | 53.3% | 70.9% | 53.2% | 26.8% | 71.9% | 82.2% | 67.4% | 45.4% | 27.1% | 61.9% | 65.8% | 76.7% |
| CC(=O)OCCOc1cc(Cl)c(Cl)cc1Cl | 105% | 102% | 114% | 94.3% | 102% | 99.4% | 95% | 107% | 102% | 103% | 104% | 103% | 102% | 103% | 99.2% | 98.3% | 99.5% | 98.3% | 101% | 113% |
